# How the values were obtained:
# Test in all cases: PBM binding z-score (relative to random genomic background probes); higher = stronger binding; sequences stand for … in GC…GCGATTGACAGCGTAGAATGAAGG
# [1] = tested on: FXR:RXRa (NR concentration 270 nM, RXRa partner concentration 90 nM)
# In short: (§1)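 Scanned fluorescence from custom Agilent 4×180K protein-binding microarrays was regression-normalized. Binding z-scores use random background probes as reference. Ligand-free nuclear receptor dimers were incubated on the arrays for 1 h and detected with antibodies against each partner (one per run).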
# [2] = tested on: LXRa:RXRa (NR concentration 270 nM, RXRa partner concentration 90 nM)
# In short: as §1
# [3] = tested on: LXRa homodimer (NR concentration 270 nM)
# In short: as §1
# [4] = tested on: LXRb:RXRa (NR concentration 270 nM, RXRa partner concentration 90 nM)
# In short: as §1
# [5] = tested on: LXRb homodimer (NR concentration 270 nM)
# In short: as §1
# [6] = tested on: PPARa:RXRa (NR concentration 270 nM, RXRa partner concentration 90 nM)
# In short: as §1
# [7] = tested on: PPARg:RXRa (NR concentration 180 nM, RXRa partner concentration 90 nM)
# In short: as §1
# [8] = tested on: PPARg:RXRa 270nM:90nM, anti-RXR (NR concentration 270 nM, RXRa partner concentration 90 nM)
# In short: as §1
# [9] = tested on: PPARg:RXRa 30nM:10nM, anti-RXR (NR concentration 30 nM, RXRa partner concentration 10 nM)
# In short: as §1
# [10] = tested on: PPARg:RXRa 90nM:30nM, anti-RXR (NR concentration 90 nM, RXRa partner concentration 30 nM)
# In short: as §1
# [11] = tested on: PPARg:RXRa DBDmut IVT, anti-RXR (DBD mutation: RXRa K156A/R161A, NR concentration 270 nM, RXRa partner concentration 90 nM)
# In short: as §1
# [12] = tested on: PPARg:RXRa IVT, anti-PPARg (NR concentration 270 nM, RXRa partner concentration 90 nM)
# In short: as §1
# [13] = tested on: PPARg DBDmut:RXRa IVT, anti-PPARg (DBD mutation: PPARg1 K132A/R137A, NR concentration 270 nM, RXRa partner concentration 90 nM)
# In short: as §1
# [14] = tested on: PPARg DBDmut IVT, anti-PPARg (DBD mutation: PPARg1 K132A/R137A, NR concentration 270 nM)
# In short: as §1
# [15] = tested on: PPARg homodimer (NR concentration 180 nM)
# In short: as §1
# [16] = tested on: PXR:RXRa (NR concentration 270 nM, RXRa partner concentration 90 nM)
# In short: as §1
# [17] = tested on: PXR homodimer (NR concentration 270 nM)
# In short: as §1
# [18] = tested on: RARa:RXR (NR concentration 270 nM, RXRa partner concentration 90 nM)
# In short: as §1
# [19] = tested on: RARa homodimer (NR concentration 270 nM)
# In short: as §1
# [20] = tested on: RARb:RXRa (NR concentration 270 nM, RXRa partner concentration 90 nM)
# In short: as §1
Sequence,PBM binding z-score [1],PBM binding z-score [2],PBM binding z-score [3],PBM binding z-score [4],PBM binding z-score [5],PBM binding z-score [6],PBM binding z-score [7],PBM binding z-score [8],PBM binding z-score [9],PBM binding z-score [10],PBM binding z-score [11],PBM binding z-score [12],PBM binding z-score [13],PBM binding z-score [14],PBM binding z-score [15],PBM binding z-score [16],PBM binding z-score [17],PBM binding z-score [18],PBM binding z-score [19],PBM binding z-score [20]
AAGACAGGGTCACTAGGCCAGAGTAGGTACGAAT,5.99,3.14,-0.215,3.25,-0.368,5.62,7.53,6.21,2.71,5.21,3.14,5.06,0.632,0.999,1.27,2.89,0.212,4.16,-0.193,4.21
GCAGACAGGTGAAACGCAGGTAACGCAGGGTGGC,-0.151,-0.229,-0.631,-0.357,-1.09,0.749,0.665,-0.038,-0.74,-0.0828,0.691,0.737,-0.603,-0.805,-0.678,-0.552,-0.857,0.395,-0.862,0.76
CCGACTGTGGCATAAGGTTACCATAAGCCAGCCC,0.578,2.4,0.142,1.07,-0.834,1.36,0.99,1.57,-0.0445,0.844,1.12,0.305,-0.617,-0.541,0.621,0.365,0.018,0.961,0.166,0.964
AGTCACAGTTCATCTAGGTAACGTAAGATATGCT,2.21,2.57,1.29,1.54,0.388,2.11,1.85,1.88,0.525,1.04,0.901,2.75,1.15,1.19,0.64,2.32,1.87,1.44,0.582,2.74
TCTTGTAAATCAAAGGTTAAGAAAGCCGAAGCCT,1.34,2.53,0.811,1.94,0.621,3.08,3.23,5.39,4.93,5.88,1.48,1.25,0.212,0.506,1.05,1.42,-0.311,2.32,0.632,1.87
TCTATTACTTGAAGGGCAACCGACGAGTCCGTTT,0.851,1.02,0.425,1.19,0.925,1.48,0.388,2.11,3.96,3.26,2.52,0.782,1.07,1.12,0.761,1.01,0.901,1.02,1.4,1.59
TCGAGTTGGTTACCAATGGGGCATTCAGCTTTCT,-0.51,-0.505,-1.1,-0.17,-0.988,-0.0256,-0.676,0.352,0.536,0.652,0.424,-0.405,-1.9,-0.375,-1.66,-0.425,-0.63,-0.69,-1.31,-0.219
TCATATAGGTGAAGGTGAAAGTCGAACGATATGA,0.452,0.703,-0.543,0.713,-0.39,3.24,5.02,5.16,4.73,4.96,6,6.13,1.24,0.938,0.35,0.448,0.0381,1.08,0.38,1.88
ATCGAAAGGTCGAGGCGAGTATAGAGAAAGGGAA,3.71,3.01,-0.542,2.24,0.308,4.47,2.71,2.86,0.749,1.52,0.108,1.14,0.481,0.208,0.98,2.11,0.0659,2.71,0.203,3.86
AGAACGAGGGCAATGAGTTGATAGTACGGGTGGC,0.224,0.29,-0.524,-0.18,-0.473,1.56,1.5,0.768,0.0705,0.415,3.34,2.4,-0.466,0.0133,0.221,2,6.24,0.19,-0.58,2.11
CGAACTAGGTCATCCAAGACAGTGAATACATTGA,4.2,2.37,0.551,2.26,0.197,4.78,8.08,6.67,4.23,5.9,8.33,8.19,3.65,2.15,1.93,1.67,0.36,2.67,1.01,3.95
CAAACTAGGTCACAGAGGTCAAAGCCCGTGCGTA,7.26,6.74,6.92,5.93,1.72,6.63,10.4,8.24,7,8.42,8.71,9.13,4.98,2.72,4.59,6.66,10.8,7.48,2.65,5.27
GCTTATGGGTCAAAGGTTATAGCATGAATAGAAT,6.45,5.27,0.469,5.46,0.477,6.76,11.9,10.1,10.2,11,7.1,7.2,2.03,2.31,2.17,5.71,0.209,7.4,1.13,4.41
TCTAGTTAGTCAAAGGTCACACACTCGAAATGCG,5.6,5.78,4.78,5.34,1.76,5.98,8,7.8,6.86,8.1,2.7,4.43,1.17,3.06,5.38,5.63,2.01,6.72,3.05,4.74
CCTCCTGGGCCACGAAAGGTCATTGATTCAGTGA,3.25,5.1,4.52,4.15,-0.0448,4.14,1.39,2.94,0.283,2.02,0.578,2.2,-0.811,-1.6,1.96,5.33,0.829,4.92,0.516,3.97
AGTCAAAGTTCCGGACGAGGTAACGTAAAGCACG,-0.0931,-0.354,-0.166,-0.301,-0.695,-0.0739,0.679,0.221,-0.0701,0.189,-0.341,0.284,0.0206,-0.236,-0.335,-0.34,-0.452,0.0687,-0.122,0.265
CGTCCAAGGTCAGAGGGGTCAGTGAATGCCGAGT,6.36,4.81,1.33,4.54,0.592,5.12,4.33,4.71,1.43,3.39,2.84,3.28,-0.262,0.193,5.46,6.03,9.87,6.26,2.33,5.24
CCTATTAGTTGACCATTAGGGCAACCGAAGCTCG,0.493,0.0846,0.475,0.224,0.396,0.454,0.203,0.612,0.0251,0.278,1.18,1.3,-0.00387,0.76,1.65,0.111,0.563,0.412,1.35,1.04
AGAATGAGGTTATACGGAGATCAGGGAAGAAAGT,2.36,1.94,0.0841,1.7,0.0612,3.29,1.7,2.04,0.685,1.45,2.35,2.05,1.14,0.774,0.836,1.25,0.96,1.74,0.352,1.5
TGAATAAGGTTAAAGATCAGGGAACGTGGCGTCG,2.83,2.57,0.114,1.71,0.337,3.91,4.41,5.68,4.08,5.9,1.52,2.45,0.601,0.358,1.06,1.73,0.429,3.27,0.953,2.35
GCGATTGGGGCATCAGCAGGTTACCATAACTTAA,0.0293,-0.187,-0.243,1.24,-0.0268,0.814,0.255,-0.0261,-0.258,-0.582,1.79,0.996,-0.746,-0.408,0.245,0.113,-0.0157,0.281,-0.368,0.823
CCTACTGTGCCAAAGGTCATTGATTCCAATGCTC,5.48,5.82,5.32,5.34,2.14,6.17,11.4,9.67,9.47,10.3,5.24,5.97,0.578,0.496,4.4,5.42,2.77,5.77,2.56,4.63
CCTAGCAGGCCAGGGTCACTCTAGCATTTCGCTT,1.58,1.43,-0.629,1.71,-0.953,2.59,0.377,1.19,-0.703,-0.00564,0.274,0.7,-1.19,-1.73,0.937,2.39,-0.295,3.03,-0.305,2.52
ATCTCTAGGTGACAAGTTCAGTGAAAGAGAGGAC,0.297,0.503,0.114,0.645,0.171,2.58,3.19,3.1,1.46,2.43,4.9,4.99,1.89,2.47,0.963,1.33,1.38,0.974,0.324,2.12
TCATATAGGTAAAAAGGTGAAAGTCCGTAAGTTA,1.56,1.85,0.558,1.8,0.394,3.53,3.87,5.05,5.01,5.53,4.17,4,0.729,0.649,1.85,1.4,0.696,2.87,1.81,2.03
CGAACTAGGTCATTAACAGGACAGTGAATAGTAA,3.27,2.59,0.8,1.88,-0.0794,4.12,7.01,5.93,3.43,5.45,8.02,7.96,3.04,1.69,2.06,1.28,0.557,1.97,0.792,3.27
CCTCGGAGGACAACAGGAGGTCAGAGCAGCCAGA,1.3,1.9,1.9,1.4,-0.432,2.01,0.586,0.217,-0.349,-0.371,-0.204,0.388,-0.931,-1.16,1.41,2.05,0.438,2.23,0.698,2.87
CCGACTGGGGCATGAGGTTACCATAAGCCAGCCC,0.319,1.56,-0.254,0.386,-1.09,1.72,2.04,2.41,0.402,1.62,3.01,3.6,-1.07,-0.773,0.383,0.287,-0.219,1.06,-0.49,1.42

# Source: the supplement of paper PMC6555819
